Test results: PubChem BioAssay (NCATS)
Records with an inconclusive call do not appear. A number with no mark means an inactive call. Activity calls are given as the source filed them. The call rests on the fitted dose curve; in most records, active means well fitted cell-killing curve with a large enough effect; inconclusive means small, poorly fitted or top-dose-only effect, or effect the other way; inactive means no such curve, though single readings can be large or run the other way.

assay: Quantitative High-Throughput drug screen in 47 multiple myeloma cell lines against the NCATS MIPE library collection: MOLP8_DSMZ cell viability assay (AID 1918977); conditions: MOLP8 myeloma viability, CellTiter-Glo ATP luminescence, 48 h; series mostly up to 45.8 µM; viability (% of control): at the top concentration; further: nearly all actives have a fitted effect of over 45% in size
Description: PI: Beverly A. Mock Ph.D.
Laboratory of Cancer Biology and Genetics,
Center for Cancer Research, National Cancer Institute,
National Institute of Health, Bethesda, Maryland
Drug resistance and disease progression are common in multiple myeloma (MM) patients, underscoring the need for new therapeutic combinations. […] We hypothesized that effective combinations would reduce MYC expression and enhance p16 activity. […] These preclinical data identify potentially useful drug combinations for evaluation in drug-resistant MM and reveal potential mechanisms of combined drug sensitivity.
Described herein is the primary MIPE qHTS used to cherrypick compounds. Validated compounds were then further tested for potential synergistic activiy.
[1] Peat TJ, Gaikwad SM, Dubois W, Gyabaah-Kessie N, Zhang S, Gorjifard S, Phyo Z, Andres M, Hughitt VK, Simpson RM, Miller MA, Girvin AT, Taylor A, Williams D, D'Antonio N, Zhang Y, Rajagopalan A, Flietner E, Wilson K, Zhang X, Shinn P, Klumpp-Thomas C, McKnight C, Itkin Z, Chen L, Kazandijian D, Zhang J, Michalowski AM, Simmons JK, Keats J, Thomas CJ, Mock BA. Drug combinations identified by high-throughput screening promote cell cycle transition and upregulate Smad pathways in myeloma. Cancer Lett. 2023 Aug 1;568:216284. doi: 10.1016/j.canlet.2023.216284. Epub 2023 Jun 24. PMID: 37356470; PMCID: PMC10408729.
SEQUENCE No. (e.g., 1, 2, 3, etc.); […] (e.g., Cells, Incubation, Reagent, etc.); VALUE and DESCRIPTION.
1; Cells; 5 uL; white, solid bottom 1536-well Greiner assay plate.
2; Compounds; 23 nL; Kalypsis pin tool (Wako USA) equipped with a 1536-well pin head to transfer to the assay plates.
3; Incubation; 48 hours; 37C incubation.
4; Reagent;5uL; CellTiter Glo (Promega).
5; Detector; 425V; Luminescence; Viewlux PerkinElmer.
NOTES (numbers refer to Sequence numbers above)
1. The cell-based screening methods employed in this study were like those previously published. Briefly, the corresponding myeloma cell lines were screened in 1,536-well plates with 500 cells, 5-uL per well for inhibition of cell viability (assessed by measuring ATP levels with CellTiterGlo).
2. NCATS MIPE 4.0 library of approved and investigational drugs were added using the Kalypsis pin tool. Wells treated with DMSO only for 100% viability and media only for 0% viability were used as controls.
3. The assay plates were covered and incubated for 48 hours in a 37C, 5% CO2 incubator with controlled humidity.
4. After 48 hours, CellTilter-GloTM luminescent substrate mix (Promega) reagent was added to the assay plate and plates we incubated for 5 min at room temperature.
5. Signal was measured as median relative luminescence units on a ViewLux (PerkinElmer) multiplate reader.
[1] Heske CM, Davis MI, Baumgart JT, Wilson K, Gormally MV, Chen L, Zhang X, Ceribelli M, Duveau DY, Guha R, Ferrer M, Arnaldez FI, Ji J, Tran HL, Zhang Y, Mendoza A, Helman LJ, Thomas CJ. Matrix Screen Identifies Synergistic Combination of PARP Inhibitors and Nicotinamide Phosphoribosyltransferase (NAMPT) Inhibitors in Ewing Sarcoma. Clin Cancer Res. 2017 Dec 1;23(23):7301-7311. doi: 10.1158/1078-0432.CCR-17-1121. Epub 2017 Sep 12. PMID: 28899971; PMCID: PMC6636827.
Potency means the concentration at half of the fitted maximal effect.

SMILES | Potency | viability (% of control)
COC1=CC(C)=C[C@@H](C)[C@@H](O)[C@@H](C)CC(C)=CC=C[C@H](OC)[C@H]([C@@H](C)[C@@H](O)[C@H](C)[C@@]2(O)C[C@@H](O)[C@H](C)[C@@H](C(C)C)O2)OC1=O | 0.0042 µM (active) | 
Cc1c(C(=O)Nc2cccc(C(F)(F)F)c2)cc(-c2ccccc2)n1CCCN1CCOCC1 | 20.9 µM (active) | 
O=S(=O)(CC1CS1)c1ccc(Oc2ccccc2)cc1 (stereo not given) | 16.6 µM (active) | 
CC1=C(O)C(=O)C=C2C1=CC=C1[C@@]2(C)CC[C@@]2(C)[C@@H]3C[C@](C)(C(=O)O)CC[C@]3(C)CC[C@]12C | 0.418 µM (active) | 
Cc1[nH]nc2ccc(-c3cncc(OC[C@@H](N)Cc4c[nH]c5ccccc45)c3)cc12 | 0.264 µM (active) | 
C[C@@]12OC(=O)[C@]1([C@@H](O)[C@@H]1C=CCCC1)NC(=O)[C@H]2CCCl | 0.0053 µM (active) | 
O=C(O)CNC(=O)c1c(O)c2ccccc2n(Cc2ccccc2)c1=O |  | 93.4%
COc1cc2cc(c1Cl)N(C)C(=O)C[C@H](OC(=O)C(C)C)[C@]1(C)O[C@H]1[C@H](C)[C@@H]1C[C@@](O)(NC(=O)O1)[C@H](OC)C=CC=C(C)C2 |  | 11.3%
C[C@@H]1O[C@@H](O[C@@H]2C=C3CC[C@@H]4[C@@H](CC[C@]5(C)[C@H](c6ccc(=O)oc6)CC[C@@]45O)[C@@]3(C)CC2)[C@H](O)[C@H](O)[C@H]1O | 0.0296 µM (active) | 
Cc1ccccc1-n1c(Cn2cnc3c(N)ncnc32)nc2cccc(C)c2c1=O | 0.0743 µM (active) | 
CC(C)(O)C=CC(=O)[C@](C)(O)[C@H]1[C@H](O)C[C@]2(C)[C@@H]3CC=C4[C@@H](C=C(O)C(=O)C4(C)C)[C@]3(C)C(=O)C[C@@]12C | 0.0469 µM (active) | 
COc1cc([C@@H]2c3cc4c(cc3[C@@H](O)C3COC(=O)C32)OCO4)cc(OC)c1O (stereo not given in full) | 0.418 µM (active) | 
c1cc2c(cc1[C@H]1OC[C@H]3[C@H]1CO[C@H]3c1ccc3c(c1)OCO3)OCO2 |  | 76%
CC(=CCCC1=CCC(C2=CC(=O)OC2O)OC1O)CCC1=C(C)CCCC1(C)C (stereo not given) |  | 111%
Oc1ccc2c3c1O[C@H]1c4[nH]c5c(c4C[C@@]4(O)[C@@H](C2)N(CC2CC2)CC[C@]314)C[C@@]1(O)[C@H]2Cc3ccc(O)c4c3[C@@]1(CCN2CC1CC1)[C@H]5O4 |  | 96.2%
CC[C@@H]1[C@@H](C)O[C@@](O)([C@@H](C)[C@H](O)[C@H](C)[C@H]2OC(=O)C=CC=C[C@@H](C)[C@@H]([C@@H](C)[C@@H](O)[C@H](C)[C@@]3(O)C[C@H](O[C@H]4C[C@H](O)[C@H](O)[C@H](C)O4)[C@H](CC)[C@@H](C)O3)OC(=O)C=CC=C[C@@H]2C)C[C@H]1O[C@H]1C[C@H](O)[C@H](O)[C@H](C)O1 | 0.418 µM (active) | 
CC[C@@H](C(N)=O)N1CCCC1=O |  | 98%
CN(C)[C@@H]1C(=O)C(C(N)=O)=C(O)[C@@]2(O)C(=O)C3=C(O)c4c(O)cccc4[C@@](C)(O)[C@H]3[C@H](O)[C@@H]12 | 11.8 µM (active) | 
C[C@@H]1[C@H](O)[C@@H](C)C=CC=CCCC=CC=CC=CC=C[C@H](O[C@H]2O[C@@H](C)[C@H](O)[C@@H](N)[C@@H]2O)CC2O[C@](O)(C[C@@H](O)[C@H](O)CC[C@@H](O)C[C@@H](O)C[C@@H](O)CC(=O)O[C@H]1C)C[C@H](O)[C@H]2C(=O)O |  | 112%
CC(=O)O[C@@]12CO[C@H]1C[C@H](O)[C@@]1(C)C(=O)[C@H](O)C3=C(C)[C@@H](O)C[C@@](O)([C@@H](OC(=O)c4ccccc4)[C@@H]21)C3(C)C | 2.96 µM (active) | 

SMILES | Potency | viability (% of control)
CCCCCC[C@H]1C(=O)O[C@H](C)[C@H](NC(=O)c2cccc(NC=O)c2O)C(=O)O[C@@H](C)[C@@H]1OC(=O)CC(C)C | 0.235 µM (active) | 
CC(=O)N(C)c1cccc(-c2ccnc3c(C(=O)c4cccs4)cnn23)c1 |  | 113%
CCNC(=O)C[C@@H]1N=C(c2ccc(Cl)cc2)c2cc(OC)ccc2-n2c(C)nnc21 | 0.209 µM (active) | 
COc1ccc(N(C(=O)Oc2c(C)cccc2C)c2ccnc(Nc3ccc(N4CCN(C)CC4)cc3)n2)c(OC)c1 | 3.72 µM (active) | 
COc1ccc(CC2NCCc3cc(OC)c(OC)cc32)cc1OC (stereo not given) |  | 102%
CC[C@@]1(O)C(=O)OCc2c1cc1n(c2=O)Cc2cc3ccccc3nc2-1 | 0.132 µM (active) | 
C#C[C@]1(O)C=C[C@@H]2[C@@H]3CCC4=CC(=O)CC[C@@H]4[C@H]3CC[C@@]21CC |  | 115%
O=C(Oc1ccc([N+](=O)[O-])cc1)N1CCC(C(O)(c2ccc3c(c2)OCO3)c2ccc3c(c2)OCO3)CC1 |  | 57.1%
C[C@]12CC[C@H]3[C@@H](CCC4=CC(=O)CC[C@@]43C)[C@H]1CC[C@H]2O |  | 106%
Clc1ccccc1C(c1ccccc1)(c1ccccc1)n1cccn1 | 16.6 µM (active) | 
CC(C)N(CCNC(=O)CN1CCCC1=O)C(C)C |  | 99.5%
C[C@@H]1CC[C@H]2[C@@H](C)C(=O)O[C@@H]3O[C@@]4(C)CC[C@H]1[C@]32OO4 | 0.187 µM (active) | 
CC=C(C)C(=O)N[C@@H](c1ccccc1)[C@@H](O)C(=O)O[C@H]1C[C@@]2(O)[C@@H](OC(=O)c3ccccc3)[C@@H]3[C@]4(OC(C)=O)CO[C@@H]4C[C@H](O)[C@@]3(C)C(=O)[C@H](OC(C)=O)C(=C1C)C2(C)C |  | 52.7%
CC=C(C)C(=O)O[C@H]1C(C)=C2[C@@H]3OC(=O)[C@@](C)(O)[C@@]3(O)[C@@H](OC(=O)CCC)C[C@](C)(OC(C)=O)[C@@H]2[C@@H]1OC(=O)CCCCCCC | 0.0418 µM (active) | 
COC(=O)[C@@H](N)CCCN=C(N)N[N+](=O)[O-] |  | 145%
CC(C)[C@]12O[C@@H]1[C@@H]1O[C@]13[C@]1(O[C@H]1C[C@@H]1C4=C(CC[C@@]13C)C(=O)OC4)[C@H]2O |  | 2.67%
CCN1CCN(C(=O)Cc2ccc(Nc3ncc(F)c(Nc4ccc(C(=O)Nc5ccccc5Cl)cc4)n3)cc2)CC1 | 7.43 µM (active) | 
CN1[C@H]2CC(O)C[C@H]1[C@H]1O[C@H]12 (stereo not given in full) | 13.2 µM (active) | 
COCC1(CO)C(=O)C2CCN1CC2 (stereo not given) | 0.59 µM (active) | 
COc1ccc2c(c1)[C@]13CCCCC1C(C2)N(C)CC3 (stereo not given in full) |  | 91%
